Calls of active or inactive are those of the source. How the source made its calls: active means hit-call score of the fitted dose curve at least 0.9, where 1 is the maximum; inactive means score below 0.9.
How the values were obtained:
[1] = ATG_ISRE_CIS: Attagene CIS-FACTORIAL HepG2 Assay for human Interferon Regulatory Factor 1 (IRF1) binding to an Interferon-Stimulated Response Element (ISRE) (AID 2282948); conditions: HepG2 ISRE cis-reporter (Attagene), mRNA transcription readout; actives raise or lower the signal
Procedure, shortened: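 Signal reflects induction or loss of ISRE-linked reporter mRNA in transiently transfected HepG2 cells after a 24 h treatment, detected by fluorescent RT-PCR fragments on capillary electrophoresis and normalised to DMSO.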

[2] = ATG_M_32_CIS: Attagene CIS-FACTORIAL HepG2 Assay for M32 Transcription Factor (Internal Marker) (AID 2282949); conditions: HepG2 Attagene cis-factorial M32 reporter, mRNA; actives raise or lower the signal;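 further: background control marker of the multiplexed CIS panel rather than a real target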
Procedure, shortened: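 HepG2 human liver cells transiently transfected with cis-promoter-driven multiple reporter transcription units, dosed 24 h. Reporter mRNA quantified by RT-PCR, FAM-labelled primer extension, HpaI digest and capillary electrophoresis; bidirectional fit versus DMSO baseline.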

[3] = ATG_M_06_CIS: Attagene CIS-FACTORIAL HepG2 Assay for M06 Transcription Factor (Internal Marker) (AID 2282950); conditions: HepG2 Attagene CIS-FACTORIAL M06 internal marker reporter; actives raise or lower the signal
Procedure, shortened: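 HepG2 cells transiently transfected with cis-regulated multiple reporter transcription units were exposed to chemical for 24 h; reporter mRNA was quantified by RT-PCR, 6-FAM primer labelling, HpaI digestion and capillary electrophoresis, fitted bidirectionally against DMSO.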

[4] = molecular target: Hypoxia-inducible factor 1-alpha (Homo sapiens) (UniProt Q16665); test: ATG_HIF1a_CIS: Attagene CIS-FACTORIAL HepG2 Assay for human Hypoxia Inducible Factor 1 (HIF1A) (AID 2282951); conditions: HepG2 Attagene cis-factorial HIF1a reporter transcription; actives raise or lower the signal
Procedure, shortened: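 Endogenous-TF cis reporter readout, human HepG2 cells, 24 h incubation; mRNA detected via RT-PCR and capillary electrophoresis fluorescence; DMSO-normalised bidirectional fitting.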

[5] = ATG_MRE_CIS: Attagene CIS-FACTORIAL HepG2 Assay for human Metal Responsive Element (MRE) (AID 2282954); conditions: HepG2 MRE cis-reporter transcription, Attagene multiplex; actives raise or lower the signal
Procedure, shortened: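 Endogenous MRE-dependent transcription read as reporter mRNA in transiently transfected human HepG2 cells at 24 h. RNA reverse-transcribed, PCR-amplified, labelled and resolved by capillary electrophoresis; gain or loss relative to DMSO.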

[6] = ATG_PBREM_CIS: Attagene CIS-FACTORIAL HepG2 Assay for human Phenobarbital-responsive Enhancer Module (PBREM) (AID 2282955); conditions: HepG2 PBREM cis-reporter, Attagene multiplexed transcription; actives raise or lower the signal
Procedure, shortened: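 Readout: reporter mRNA, fluorescent RT-PCR fragments separated by capillary electrophoresis. System: HepG2 transiently transfected with cis-regulated reporter units. Exposure: 24 h. Analysis: bidirectional, DMSO baseline.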

[7] = molecular target: Paired box protein Pax-6 (Homo sapiens) (UniProt P26367); test: ATG_Pax6_CIS: Attagene CIS-FACTORIAL HepG2 Assay for human Paired Box 6 (PAX6) (AID 2282956); conditions: HepG2 CIS-FACTORIAL PAX6 reporter transcription, RNA readout; actives raise or lower the signal
Procedure, shortened: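 Values derive from bidirectional curve fitting of reporter mRNA signal relative to DMSO. HepG2 cells bearing transfected cis-regulated MRTUs were exposed for 24 h; transcripts were read by RT-PCR and capillary electrophoresis.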

[8] = ATG_PXRE_CIS: Attagene CIS-FACTORIAL HepG2 Assay for human Pregnane X Receptor Element (PXRE) (AID 2282957); conditions: HepG2 Attagene CIS-FACTORIAL PXRE reporter, mRNA; actives raise or lower the signal
Procedure, shortened: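 Reporter transcripts under endogenous PXR-responsive cis-regulation quantified from total RNA of transfected HepG2 cells 24 h post-dosing, via RT-PCR with fluorescent primer extension and capillary electrophoresis. Gain or loss of signal fitted against DMSO baseline.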

[9] = ATG_PPRE_CIS: Attagene CIS-FACTORIAL HepG2 Assay for human Peroxisome Proliferator-activated Response Element (PPRE) (AID 2282958); conditions: HepG2 PPRE cis-element reporter, Attagene transcription factor profiling; actives raise or lower the signal
Procedure, shortened: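 After human HepG2 hepatoma cells were transiently transfected with cis-promoter reporter constructs, they were exposed to test chemicals for 24 hours. Reporter RNA was then reverse-transcribed, PCR-amplified, FAM-labeled, HpaI-digested and quantified by capillary electrophoresis.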

[10] = ATG_Sox_CIS: Attagene CIS-FACTORIAL HepG2 Assay for human SRY-box transcription factor (SOX) (AID 2282960); conditions: HepG2 Attagene cis-factorial SOX reporter, mRNA; actives raise or lower the signal
Procedure, shortened: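 Using transiently transfected HepG2 cells, reporter transcription driven by cis elements was assessed 24 h after dosing. Signal was fluorescence of capillary-separated RT-PCR products, with DMSO defining baseline activity.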

[11] = molecular target: Transcription factor Sp1 (Homo sapiens) (UniProt P08047); test: ATG_Sp1_CIS: Attagene CIS-FACTORIAL HepG2 Assay for human Specificity Protein 1 (Sp1) (AID 2282961); conditions: HepG2 Sp1 cis-reporter transcription, actives raise or lower the signal
Procedure, shortened: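 After transient transfection of HepG2 cells with cis-promoter reporter units and 24 h chemical treatment, reporter transcripts were quantified by RT-PCR and capillary electrophoresis fluorescence. Gain- and loss-of-signal fitted against DMSO.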

[12] = ATG_SREBP_CIS: Attagene CIS-FACTORIAL HepG2 Assay for human Sterol Regulatory Element Binding (SREBP) (AID 2282962); conditions: HepG2 Attagene cis-factorial SREBP reporter, mRNA; actives raise or lower the signal
Procedure, shortened: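 Values derive from bidirectional curve fitting with DMSO as baseline. The underlying measurement is reporter mRNA from cis-element-regulated units in transiently transfected HepG2, quantified by RT-PCR and capillary electrophoresis after 24 h exposure.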

[13] = molecular target: Signal transducer and activator of transcription 3 (Homo sapiens) (UniProt P40763); test: ATG_STAT3_CIS: Attagene CIS-FACTORIAL HepG2 Assay for human Signal Transducer and Activator of Transcription 3 (STAT3) (AID 2282963); conditions: HepG2, Attagene cis-factorial STAT3 reporter transcription; actives raise or lower the signal
Procedure, shortened: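 Readout is reporter transcript quantified by RT-PCR and capillary electrophoresis, with 6-FAM primer extension and HpaI digestion. Total RNA is taken 24 h after dosing transiently transfected HepG2 carrying cis-regulated reporter units. Bidirectional fit against DMSO.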

[14] = ATG_TA_CIS: Attagene CIS-FACTORIAL HepG2 Assay for human TA Basal Promoter (AID 2282964); conditions: HepG2 Attagene CIS-factorial TA basal promoter reporter; actives raise or lower the signal
Procedure, shortened: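 HepG2 cells transiently transfected with multiplexed cis-promoter reporter units, dosed 24 h. Reporter mRNA measured by RT-PCR, 6-FAM labelling, HpaI digestion and capillary electrophoresis; bidirectional fit versus DMSO baseline, serving as background control.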

[15] = ATG_TCF_b_cat_CIS: Attagene CIS-FACTORIAL HepG2 Assay for human T-Cell-Factor with beta-catenin (TCF/b-cat) (AID 2282965); conditions: HepG2 TCF/beta-catenin cis-reporter transcription, actives raise or lower the signal
Procedure, shortened: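 Endogenous transcription factor activity is captured through cis-promoter reporter constructs transiently introduced into human HepG2 liver cells. Induced reporter mRNA is measured after 24 h and fitted bidirectionally relative to DMSO.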

[16] = ATG_TAL_CIS: Attagene CIS-FACTORIAL HepG2 Assay for human TAL Basal Promoter (AID 2282966); conditions: HepG2 Attagene cis-factorial TAL promoter reporter; actives raise or lower the signal;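 further: background control endpoint measuring basal TAL promoter reporter mRNA not a specific factor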
Procedure, shortened: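 Background-control endpoint: basal TAL promoter reporter transcripts in transiently transfected HepG2, measured 24 h after dosing. Read-out by RT-PCR with fluorescent primer extension and capillary electrophoresis; gain or loss of signal fitted relative to DMSO.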

[17] = ATG_TGFb_CIS: Attagene CIS-FACTORIAL HepG2 Assay for human Transforming Growth Factor (TGF) (AID 2282967); conditions: HepG2 Attagene CIS TGFb reporter, mRNA transcription; actives raise or lower the signal
Procedure, shortened: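 HepG2 cells transiently transfected with cis-promoter-driven multiplexed reporter units; 24 h compound exposure. Reporter mRNA measured by RT-PCR, 6-FAM labeling, HpaI digestion and capillary electrophoresis; bidirectional fit versus DMSO baseline.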

[18] = molecular target: Heat shock factor protein 1 (Homo sapiens) (UniProt Q00613); test: ATG_HSE_CIS: Attagene CIS-FACTORIAL HepG2 Assay for human Heat Shock Transcription Factor 1 (HSE) (AID 2282953); conditions: HepG2 HSE cis-reporter, Attagene RNA transcription; actives raise or lower the signal
Procedure, shortened: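 HepG2 cells transiently transfected with multiple reporter transcription units under cis-regulatory promoter control, measuring endogenous transcription factor activity. After 24 h chemical exposure, reporter mRNA quantified by RT-PCR, fluorescent labelling, HpaI digestion and capillary electrophoresis; bidirectional fit versus DMSO.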

[19] = ATG_RORE_CIS: Attagene CIS-FACTORIAL HepG2 Assay for human RAR-related Orphan Receptor Element (RORE) (AID 2282959); conditions: HepG2 Attagene cis-factorial RORE reporter, mRNA; actives raise or lower the signal
Procedure, shortened: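 Measured here: transcript induction of a cis-regulated reporter in HepG2 cells transiently transfected via FuGene 6. After 24 h, RNA was processed by RT-PCR and fluorescent capillary electrophoresis; DMSO defined baseline activity.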

[20] = molecular target: Hepatocyte nuclear factor 6 (Homo sapiens) (UniProt Q9UBC0); test: ATG_HNF6_CIS: Attagene CIS-FACTORIAL HepG2 Assay for human Hepatocyte Nuclear Factor 6 (HNF6) (AID 2282952); conditions: HepG2 Attagene cis-factorial HNF6 reporter transcription; actives raise or lower the signal
Procedure, shortened: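 Endogenous factor activity read in transiently transfected HepG2 via promoter-regulated reporter transcripts. RNA harvested 24 h post-dosing, reverse-transcribed, PCR-amplified, FAM-labelled, HpaI-digested and resolved by capillary electrophoresis; fitted in both directions against DMSO.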

Chain of Transcription factor Sp1 (Homo sapiens) (P08047 whole entry, looked up): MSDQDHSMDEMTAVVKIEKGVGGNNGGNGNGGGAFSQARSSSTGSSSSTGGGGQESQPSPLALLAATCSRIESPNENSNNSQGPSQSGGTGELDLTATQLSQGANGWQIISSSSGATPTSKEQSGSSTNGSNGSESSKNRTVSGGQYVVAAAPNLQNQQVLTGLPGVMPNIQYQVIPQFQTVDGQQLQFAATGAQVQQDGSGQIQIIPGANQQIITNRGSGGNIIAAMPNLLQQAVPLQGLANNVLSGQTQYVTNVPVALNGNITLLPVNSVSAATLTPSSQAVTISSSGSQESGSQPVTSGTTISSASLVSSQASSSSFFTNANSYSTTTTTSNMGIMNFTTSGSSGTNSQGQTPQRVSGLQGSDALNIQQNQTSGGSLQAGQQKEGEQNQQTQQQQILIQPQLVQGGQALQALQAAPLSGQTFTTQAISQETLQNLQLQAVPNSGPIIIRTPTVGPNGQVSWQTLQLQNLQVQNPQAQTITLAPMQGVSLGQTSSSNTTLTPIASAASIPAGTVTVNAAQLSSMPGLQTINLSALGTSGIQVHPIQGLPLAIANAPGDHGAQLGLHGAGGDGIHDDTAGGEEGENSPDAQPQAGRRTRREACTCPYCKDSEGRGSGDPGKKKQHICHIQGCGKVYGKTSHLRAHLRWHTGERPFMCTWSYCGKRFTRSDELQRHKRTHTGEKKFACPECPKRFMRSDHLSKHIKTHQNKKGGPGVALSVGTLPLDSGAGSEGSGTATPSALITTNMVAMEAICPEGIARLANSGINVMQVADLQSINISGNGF
Chain of Heat shock factor protein 1 (Homo sapiens) (Q00613 whole entry, looked up): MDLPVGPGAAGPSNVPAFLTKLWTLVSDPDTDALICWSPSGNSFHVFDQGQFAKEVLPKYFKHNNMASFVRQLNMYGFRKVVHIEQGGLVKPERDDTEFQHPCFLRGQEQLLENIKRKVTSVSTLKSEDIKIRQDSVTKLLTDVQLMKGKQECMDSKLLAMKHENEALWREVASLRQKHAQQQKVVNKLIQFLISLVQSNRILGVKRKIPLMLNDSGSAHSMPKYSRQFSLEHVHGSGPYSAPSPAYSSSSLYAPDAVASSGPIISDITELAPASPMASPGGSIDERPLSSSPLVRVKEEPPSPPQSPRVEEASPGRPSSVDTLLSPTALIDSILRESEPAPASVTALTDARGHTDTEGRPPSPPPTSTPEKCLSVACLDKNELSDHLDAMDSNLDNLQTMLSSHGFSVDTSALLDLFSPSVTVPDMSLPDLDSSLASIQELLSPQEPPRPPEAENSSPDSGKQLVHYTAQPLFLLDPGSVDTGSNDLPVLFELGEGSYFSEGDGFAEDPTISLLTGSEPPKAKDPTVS
Chain of Paired box protein Pax-6 (Homo sapiens) (P26367 whole entry, looked up): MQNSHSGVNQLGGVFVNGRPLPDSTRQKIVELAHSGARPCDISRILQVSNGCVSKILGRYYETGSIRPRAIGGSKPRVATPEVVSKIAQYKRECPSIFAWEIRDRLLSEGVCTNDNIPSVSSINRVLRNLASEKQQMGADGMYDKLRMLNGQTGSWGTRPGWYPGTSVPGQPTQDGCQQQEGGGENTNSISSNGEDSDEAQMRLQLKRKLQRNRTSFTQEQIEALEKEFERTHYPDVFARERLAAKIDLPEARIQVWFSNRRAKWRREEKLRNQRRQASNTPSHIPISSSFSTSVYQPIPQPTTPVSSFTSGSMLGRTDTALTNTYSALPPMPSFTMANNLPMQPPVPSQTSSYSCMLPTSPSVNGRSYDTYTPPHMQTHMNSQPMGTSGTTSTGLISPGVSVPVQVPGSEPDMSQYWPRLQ
Chain of Signal transducer and activator of transcription 3 (Homo sapiens) (P40763 whole entry, looked up): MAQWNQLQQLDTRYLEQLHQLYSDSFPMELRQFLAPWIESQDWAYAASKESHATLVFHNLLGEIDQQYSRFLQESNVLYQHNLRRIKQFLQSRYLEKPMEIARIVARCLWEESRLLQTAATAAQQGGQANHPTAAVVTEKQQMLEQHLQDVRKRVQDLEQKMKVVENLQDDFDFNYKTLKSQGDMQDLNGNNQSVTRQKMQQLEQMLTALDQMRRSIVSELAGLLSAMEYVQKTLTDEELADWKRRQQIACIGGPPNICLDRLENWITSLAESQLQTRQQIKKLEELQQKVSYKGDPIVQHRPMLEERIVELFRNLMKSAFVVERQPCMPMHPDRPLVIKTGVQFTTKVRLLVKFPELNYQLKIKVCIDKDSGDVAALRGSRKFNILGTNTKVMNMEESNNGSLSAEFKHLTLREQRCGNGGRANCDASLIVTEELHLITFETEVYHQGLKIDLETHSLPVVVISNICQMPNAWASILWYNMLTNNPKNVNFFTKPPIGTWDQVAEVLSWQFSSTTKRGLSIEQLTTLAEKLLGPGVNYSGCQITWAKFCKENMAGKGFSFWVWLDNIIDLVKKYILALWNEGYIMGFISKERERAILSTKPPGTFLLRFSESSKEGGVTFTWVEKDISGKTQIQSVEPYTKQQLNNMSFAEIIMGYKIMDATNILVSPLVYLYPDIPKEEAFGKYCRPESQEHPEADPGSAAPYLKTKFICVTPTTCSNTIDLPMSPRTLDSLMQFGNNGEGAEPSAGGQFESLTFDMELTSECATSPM
Chain of Hypoxia-inducible factor 1-alpha (Homo sapiens) (Q16665 whole entry, looked up): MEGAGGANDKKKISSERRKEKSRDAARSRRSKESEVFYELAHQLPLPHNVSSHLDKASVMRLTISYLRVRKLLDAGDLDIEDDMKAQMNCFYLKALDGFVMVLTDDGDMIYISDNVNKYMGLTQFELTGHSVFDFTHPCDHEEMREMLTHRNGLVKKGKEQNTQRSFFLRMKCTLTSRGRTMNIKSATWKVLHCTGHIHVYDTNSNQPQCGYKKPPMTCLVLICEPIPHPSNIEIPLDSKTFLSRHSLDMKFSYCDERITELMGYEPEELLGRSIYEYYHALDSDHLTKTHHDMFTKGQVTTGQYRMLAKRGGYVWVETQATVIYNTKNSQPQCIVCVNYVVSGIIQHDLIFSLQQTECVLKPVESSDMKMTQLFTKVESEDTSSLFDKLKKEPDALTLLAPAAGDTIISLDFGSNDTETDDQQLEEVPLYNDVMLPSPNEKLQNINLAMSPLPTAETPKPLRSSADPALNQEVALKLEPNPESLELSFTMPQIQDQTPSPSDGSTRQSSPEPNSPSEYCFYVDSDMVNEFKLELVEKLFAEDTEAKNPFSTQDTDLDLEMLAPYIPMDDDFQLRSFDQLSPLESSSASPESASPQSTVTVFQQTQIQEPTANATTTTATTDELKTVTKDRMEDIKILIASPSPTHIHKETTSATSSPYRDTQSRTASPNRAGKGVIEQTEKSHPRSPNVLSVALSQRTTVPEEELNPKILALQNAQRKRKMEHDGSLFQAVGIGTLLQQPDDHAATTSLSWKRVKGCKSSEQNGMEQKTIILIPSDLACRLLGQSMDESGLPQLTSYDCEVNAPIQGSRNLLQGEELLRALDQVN
Chain of Hepatocyte nuclear factor 6 (Homo sapiens) (Q9UBC0 whole entry, looked up): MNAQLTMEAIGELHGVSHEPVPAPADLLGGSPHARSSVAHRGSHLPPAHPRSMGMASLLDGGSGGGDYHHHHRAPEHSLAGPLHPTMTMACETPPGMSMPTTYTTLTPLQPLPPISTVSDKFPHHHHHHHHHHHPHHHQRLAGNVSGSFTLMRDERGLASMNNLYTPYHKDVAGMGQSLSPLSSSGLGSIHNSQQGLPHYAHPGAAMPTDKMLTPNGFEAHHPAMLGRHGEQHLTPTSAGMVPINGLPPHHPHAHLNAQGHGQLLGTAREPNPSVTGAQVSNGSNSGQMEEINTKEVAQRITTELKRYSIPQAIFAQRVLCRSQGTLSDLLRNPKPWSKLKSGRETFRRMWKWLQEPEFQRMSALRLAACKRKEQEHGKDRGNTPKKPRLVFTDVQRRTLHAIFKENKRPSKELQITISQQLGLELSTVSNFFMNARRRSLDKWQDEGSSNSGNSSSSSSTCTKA

Structure (SMILES): Cc1ccc2nc3sc(=O)sc3nc2c1
- outcome [1]: inactive
- outcome [2]: inactive
- outcome [3]: inactive
- outcome [4]: inactive
- outcome [5]: inactive
- outcome [6]: inactive
- AC50 [7]: 7.08 µM (active)
- AC50 [8]: 6.36 µM (active)
- outcome [9]: inactive
- AC50 [10]: 6.58 µM (active)
- outcome [11]: inactive
- outcome [12]: inactive
- outcome [13]: inactive
- AC50 [14]: 43.9 µM (active)
- outcome [15]: inactive
- outcome [16]: inactive
- outcome [17]: inactive

Structure (SMILES): CCCCCCCCBr
- outcome [1]: inactive
- outcome [2]: inactive
- outcome [3]: inactive
- outcome [4]: inactive
- outcome [18]: inactive
- outcome [5]: inactive
- outcome [8]: inactive
- outcome [19]: inactive
- outcome [10]: inactive
- outcome [12]: inactive
- outcome [13]: inactive
- outcome [14]: inactive
- outcome [15]: inactive
- outcome [16]: inactive
- outcome [17]: inactive

Structure (SMILES): CCOP(=S)(OCC)Oc1ccc(Cl)cc1Cl
- outcome [1]: inactive
- outcome [2]: inactive
- outcome [3]: inactive
- outcome [4]: inactive
- outcome [18]: inactive
- outcome [5]: inactive
- outcome [6]: inactive
- outcome [7]: inactive
- AC50 [8]: 3.82 µM (active)
- outcome [9]: inactive
- outcome [19]: inactive
- outcome [10]: inactive
- outcome [11]: inactive
- outcome [12]: inactive
- outcome [13]: inactive
- outcome [14]: inactive
- outcome [15]: inactive
- outcome [16]: inactive
- outcome [17]: inactive

Structure (SMILES): C[C@@H]1O[C@@H](O[C@H]2C[C@@H](O)[C@]3(CO)[C@H]4[C@H](O)C[C@]5(C)[C@@H](C6=CC(=O)OC6)CC[C@]5(O)[C@@H]4CC[C@]3(O)C2)[C@H](O)[C@H](O)[C@H]1O
- AC50 [1]: 0.279 µM (active)
- outcome [2]: inactive
- outcome [3]: inactive
- AC50 [20]: 0.0716 µM (active)
- AC50 [18]: 0.0716 µM (active)
- outcome [5]: inactive
- outcome [6]: inactive
- outcome [7]: inactive
- AC50 [8]: 0.137 µM (active)
- outcome [9]: inactive
- outcome [19]: inactive
- outcome [10]: inactive
- AC50 [11]: 0.0716 µM (active)
- AC50 [12]: 0.0716 µM (active)
- outcome [13]: inactive
- outcome [14]: inactive
- AC50 [15]: 2.31 µM (active)
- AC50 [16]: 0.165 µM (active)
- outcome [17]: inactive

Structure (SMILES): O=NN1CCCCCCC1
- outcome [1]: inactive
- outcome [2]: inactive
- outcome [3]: inactive
- outcome [4]: inactive
- outcome [18]: inactive
- outcome [5]: inactive
- AC50 [8]: 47.4 µM (active)
- outcome [10]: inactive
- outcome [11]: inactive
- outcome [12]: inactive
- outcome [13]: inactive
- outcome [14]: inactive
- outcome [15]: inactive
- outcome [16]: inactive

Structure (SMILES): ClCCCCl
- outcome [1]: inactive
- outcome [2]: inactive
- outcome [3]: inactive
- outcome [4]: inactive
- outcome [18]: inactive
- outcome [5]: inactive
- outcome [6]: inactive
- outcome [7]: inactive
- outcome [8]: inactive
- outcome [9]: inactive
- outcome [19]: inactive
- outcome [10]: inactive
- outcome [11]: inactive
- outcome [12]: inactive
- outcome [13]: inactive
- outcome [14]: inactive
- outcome [16]: inactive
- outcome [17]: inactive

Structure (SMILES): OCC(c1ccc(Cl)cc1)c1ccc(Cl)cc1
- AC50 [1]: 54.6 µM (active)
- outcome [2]: inactive
- outcome [3]: inactive
- AC50 [4]: 55.3 µM (active)
- AC50 [20]: 56.6 µM (active)
- AC50 [5]: 58.9 µM (active)
- AC50 [8]: 8.73 µM (active)
- outcome [19]: inactive
- outcome [10]: inactive
- AC50 [11]: 53.2 µM (active)
- AC50 [12]: 60.9 µM (active)
- outcome [13]: inactive
- outcome [16]: inactive
- outcome [17]: inactive

From PubChem BioAssay (EPA / NIEHS)
